Measurements taken from PubChem BioAssay (EPA / NIEHS).
Inconclusive results are not listed. Active and inactive are the calls of the source. Rule for the calls: active = hit-call score of the fitted dose curve at least 0.9, where 1 is the maximum; inconclusive = response in the unintended direction; inactive = score below 0.9.

These compounds were tested against Ratio of Nucleoli Translocation and Cytoplasm, AR (gene 367) (UniProt P10275) (assay: UPITT_HCI_U2OS_AR_TIF2_Nucleoli_Cytoplasm_Ratio_Antagonist: University of Pittsburgh U2OS Androgen Receptor-Transcriptional Intermediary Factor 2 (AR-TIF2) Antagonism High Content Imaging Assay for Ratio of Nucleoli Translocation and Cytoplasm (AID 2283999);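 note: antagonists lower the DHT-driven ratio of nucleolar to cytoplasmic red signal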).
Text: UPITT_AR_TIF2_PPIB is a cell-based, high-content imaging assay that uses U2OS, a human osteosarcoma cell line, expressing a human androgen receptor fused to red fluorescent protein and the coactivator TIF2 fused to green fluorescent protein. UPITT_HCI_U2OS_AR_TIF2_Nucleoli_Cytoplasm_Ratio_Antagonist is one of four assay components measured from the UPITT_AR_TIF2_PPIB assay. It is designed to make measurements of the ratio of red fluorescence localized in the nucleolar region of the cell nucleus to red fluorescence localized in the cytoplasm as detected with high-content fluorescent imaging.Data from the assay component UPITT_HCI_U2OS_AR_TIF2_Nucleoli_Cytoplasm_Ratio_Antagonist was analyzed into 1 assay endpoint. This assay endpoint, UPITT_HCI_U2OS_AR_TIF2_Nucleoli_Cytoplasm_Ratio_Antagonist, was analyzed in the positive analysis fitting direction relative to DHT as the baseline of activity. Using a type of binding reporter, measures of receptor for loss-of-signal activity can be used to understand the binding at the pathway-level as it relates to the gene AR.
Daughter plates containing 2 uL of 10 mM compounds in DMSO were prepared and replicated from the 384-well Library of Pharmacologically Active Compounds (LOPAC) master plates using the Bravo outfitted with a 384-well transfer head. Aluminum adhesive plate seals were applied with an Abgene Seal-IT 100 (Rochester, NY) plate sealer, and the plates were stored at -20 C in a Matrical MatriMinistore (Spokane, WA) automated compound storage and retrieval system. For screening, LOPAC daughter plates were withdrawn from -20C storage, thawed to ambient temperature, centrifuged 1-2 min at 50 g, and the plate seals were removed before the transfer of 98 uL of serum-free tissue culture medium (SFM) into wells using the BioTek Microflo liquid handler (BioTek, Winooski, VT) to generate a 200 uM intermediate stock concentration of library compounds (2.0% DMSO). The diluted compounds were mixed by repeated aspiration and dispensation using a 384-well P30 dispensing head on the Evolution P3 (EP3) liquid handling platform (PerkinElmer, Waltham, MA) and then 5 uL of diluted compounds was transferred to the wells of assay plates. In the LOPAC screen, compounds were individually tested at a final concentration of 20 uM (0.2% DMSO). After the diluted compounds had been transferred from the daughter plates to the primary HCS assay plates, aluminum adhesive plate seals were applied and the diluted daughter plates were stored frozen at -20C. To confirm active compounds identified in the primary screen, we withdrew the LOPAC daughter plates containing the 200 uM intermediate concentration of library compounds (2.0% DMSO) from -20C storage, thawed them to ambient temperature, centrifuged them for 1-2 min at 50 g, and removed the plate seals. A work list was generated to direct the Multiprobe Janus liquid handling platform (PerkinElmer) to cherry pick 75 uL from the wells of the diluted daughter plates that were flagged active in the primary screen and to reformat these into a 384-well plate hit confirmation daughter plate. Five microliters of primary HCS active compounds was then transferred into triplicate wells of assay plates using a 384-well P30 dispensing head on the Evolution P3 (EP3) liquid handling platform (PerkinElmer). […] Daughter plates containing 2 uL of the serially diluted compounds in DMSO were prepared and replicated from the 384-well serial dilution master plates using the Bravo outfitted with a 384-well transfer head. Aluminum adhesive plate seals were applied and plates were stored at -20C. For testing in the bioassays, daughter plates were withdrawn from -20C storage, thawed to ambient temperature, centrifuged for 1-2 min at 50 g, and the plate seals were removed before the transfer of 38 uL of SFM into wells using the BioTek Microflo liquid handler (BioTek) to generate an intermediate stock concentration of library compounds ranging from 1.95 to 500 uM (5.0% DMSO). […]

Ratio of Nucleoli Translocation and Cytoplasm, AR (gene 367), sequence (P10275 whole entry, looked up, the tested form may be a part): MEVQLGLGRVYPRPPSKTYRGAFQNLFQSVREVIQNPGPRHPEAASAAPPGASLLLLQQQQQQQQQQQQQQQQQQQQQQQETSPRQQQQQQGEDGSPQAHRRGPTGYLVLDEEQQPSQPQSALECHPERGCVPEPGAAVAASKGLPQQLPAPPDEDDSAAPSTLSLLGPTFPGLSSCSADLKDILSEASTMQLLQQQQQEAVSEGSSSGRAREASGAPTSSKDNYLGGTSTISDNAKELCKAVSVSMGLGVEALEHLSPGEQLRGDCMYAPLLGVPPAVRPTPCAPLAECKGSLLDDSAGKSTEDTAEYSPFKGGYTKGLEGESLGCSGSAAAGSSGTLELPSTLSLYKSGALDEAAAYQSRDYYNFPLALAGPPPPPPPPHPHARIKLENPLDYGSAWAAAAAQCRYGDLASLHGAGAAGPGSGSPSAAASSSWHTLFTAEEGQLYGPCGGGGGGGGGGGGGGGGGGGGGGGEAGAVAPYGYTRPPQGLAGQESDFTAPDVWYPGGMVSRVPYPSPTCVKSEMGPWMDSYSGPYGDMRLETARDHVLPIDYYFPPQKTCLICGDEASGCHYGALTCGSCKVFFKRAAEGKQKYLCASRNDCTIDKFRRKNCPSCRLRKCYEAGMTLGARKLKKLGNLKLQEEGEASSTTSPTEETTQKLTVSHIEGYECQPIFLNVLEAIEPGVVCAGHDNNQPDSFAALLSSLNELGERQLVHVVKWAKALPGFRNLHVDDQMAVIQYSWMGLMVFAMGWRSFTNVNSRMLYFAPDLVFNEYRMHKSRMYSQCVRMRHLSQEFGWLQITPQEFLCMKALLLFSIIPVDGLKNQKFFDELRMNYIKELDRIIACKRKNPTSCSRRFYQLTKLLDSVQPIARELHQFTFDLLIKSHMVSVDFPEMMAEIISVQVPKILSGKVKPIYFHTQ

Row | Compound | outcome | AC50
1 | Cc1nn(C)c(Oc2ccccc2)c1C=NOCc1ccc(C(=O)OC(C)(C)C)cc1 | inactive | –
2 | N#CSCSc1nc2ccccc2s1 | – | 32.4 µM (active)
3 | CSC(=O)c1cccc2nnsc12 | inactive | –
4 | CC(C)(c1ccc(O)cc1)c1ccc(O)cc1 | inactive | –
5 | CC1(C)C(C=C(Cl)Cl)C1C(=O)OCc1cccc(Oc2ccccc2)c1 (centres undefined) | inactive | –
6 | CCCCOCCOCCOCc1cc2c(cc1CCC)OCO2 | inactive | –
7 | CC(=O)S[C@@H]1CC2=CC(=O)CC[C@]2(C)[C@H]2CC[C@@]3(C)[C@@H](CC[C@@]34CCC(=O)O4)[C@H]12 | inactive | –
8 | O=C(c1ccccc1)C1CCCCC1 | inactive | –
9 | CN(C)C(=O)Nc1ccc(Cl)c(Cl)c1 | inactive | –
10 | CCOC(=O)C(C)Oc1ccc(Oc2nc3ccc(Cl)cc3o2)cc1 (centres undefined) | inactive | –
11 | CCCOC(=O)c1ccc(C(=O)OCCC)nc1 | inactive | –
12 | COC(=O)CSc1cc(N=c2sc(=O)n3n2CCCC3)c(F)cc1Cl | inactive | –
13 | CCSC(=O)N(CC(C)C)CC(C)C | inactive | –
14 | O=C(c1ccc(O)cc1O)c1ccc(O)cc1O | – | 2.35 µM (active)
